# Laboratory results: the supplement of paper PMC7156485
# Tested on: HCC1569
# Assay: H1.0 immunofluorescence intensity relative to DMSO (% of DMSO); higher = stronger H1.0 induction, active = 140 or more
# Conditions: concentration: 10 µM; 24 h
# Method in brief: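 H1.0 nuclear intensity or cell number is stated as percent of the plate control, based on the median of replicates, and HCC1569 values were smoothed for positional effects. These came from HCC1569 and TDF cells treated with compounds at 10 µM for 24 h at 37 °C in triplicate, then fixed in 3.7% formaldehyde and stained with a rabbit anti-H1.0 antibody, an AlexaFluor 647 secondary and DAPI.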
# 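Also: TDF is a line of transformed human dermal fibroblasts of mesenchymal origin.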
row,Compound,H1.0 immunofluorescence intensity
1,COc1ccc2c(c1)=NC1=C(C)NCCC=21 [Harmaline],93.9 (inactive)
2,CCN1CC2(COC)CCC(OC)C34C5CC6(O)C(OC)CC(OC(C)=O)(C5C6C(=O)c5ccc(OC)cc5)C(C(OC)C23)C14 (centres undefined) [Bulleyaconotine A],88.8 (inactive)
3,CC(C)N(CCC(C(N)=O)(c1ccccc1)c1ccccn1)C(C)C (centres undefined) [Disopyramide],98.5 (inactive)
4,CCN(C)C(=O)Oc1cccc([C@H](C)N(C)C)c1.O=C(O)C(O)C(O)C(=O)O,96.1 (inactive)
5,Cl.O=C(CCCN1CCC2(CC1)C(=O)N(CCc1ccc(N=C=S)cc1)CN2c1ccccc1)c1ccc(F)cc1 [N-(p-Isothiocyanatophenethyl)spiperone hydrochloride],149 (active)
6,CN1CCC(c2c[nH]c3ccc(O)cc23)CC1.O=C(O)C=CC(=O)O,82.3 (inactive)
7,"C=CC1CN2CCC1CC2C(O)c1ccnc2ccccc12 (single isomer, unassigned; (-)) [(-)-Cinchonidine]",100 (inactive)
8,CCCCCCCCCCCCCC(=O)OC1C(C)C2(O)C(C=C(CO)CC3(O)C(=O)C(C)=CC32)C2C(C)(C)C12OC(C)=O (centres undefined) [Phorbol 12-myristate 13-acetate],125 (inactive)
9,Cc1nccc2c1[nH]c1ccccc12 [Harmane],96.7 (inactive)
10,CCN(CC)C(=O)NC1C=C2c3cccc4[nH]cc(c34)CC2N(C)C1.O=C(O)C=CC(=O)O (stereo not drawn) [R(+)-Lisuride hydrogen maleate],92.7 (inactive)
11,CC1=CC23C(=O)C(C=C(CO)C(O)C2(O)C1O)C1C(CC3C)C1(C)C (centres undefined) [Ingenol],80 (inactive)
12,CCCN1CC(CSC)CC2c3cccc4[nH]cc(c34)CC21.CS(=O)(=O)O (centres undefined) [Pergolide mesylate],112 (inactive)
13,"C[N+]1(C)C2CC(OC(=O)C(CO)c3ccccc3)CC1C1OC12.O=[N+]([O-])[O-] (single isomer, unassigned; (-)) [(-)-Scopolamine methyl nitrate]",106 (inactive)
14,CCN1CC2(COC)CCC(OC)C34C5CC6C(OC)CC7(OCOC7(C(O)C23)C14)C5C6OC (centres undefined) [Delcorine],94.3 (inactive)
15,CCN1CC2(C)CCC(O)C34C5CC6C(OC)CC(O)(C(CC23)C14)C5C6O (centres undefined) [Karakoline],99.8 (inactive)
16,CN1C2CCC1CC(OC(=O)C(CO)c1ccccc1)C2 (centres undefined) [Atropine],107 (inactive)
17,CN(C)CCc1ccc(O)cc1.CN(C)CCc1ccc(O)cc1.O=S(=O)(O)O [Hordenine sulfate],99.9 (inactive)
18,CC12CCC3C(CC=C4CC(O)CCC43C)C1CCC2=O (centres undefined) [Dehydroepiandrosterone],93.6 (inactive)
19,Cl.NC(=O)c1ccc(OCC(O)CN2CC=C(c3ccc(F)cc3)CC2)cc1 (centres undefined),106 (inactive)
20,CCCCc1ccc(C(=O)O)nc1 [Fusaric acid],88.6 (inactive)

row,Compound,H1.0 immunofluorescence intensity
1,CN1CC[C@@]2(C)c3cc(OC(=O)Nc4ccccc4)ccc3N(C)[C@@H]12,102 (inactive)
2,O=P1(N(CCCl)CCCl)NCCCO1 (centres undefined) [Cyclophosphamide],101 (inactive)
3,CN(C)C1C(=O)C(C(N)=O)=C(O)C2(O)C(=O)C3=C(O)c4c(O)cccc4C(C)(O)C3CC12 (centres undefined) [Tetracycline],95.2 (inactive)
4,O=C1CCCN1CC#CCN1CCCC1 [Oxotremorine],102 (inactive)
5,CCCN1CCOC2c3cc(O)ccc3OCC21.Cl (racemic),96.5 (inactive)
6,"CCC(C)CC(C)N (centres undefined) [1,3-dimethylpentylamine]",96.9 (inactive)
7,CC1OC(=O)C2CC3CCCCC3C(C=CC3CCCC(C)N3C)C12 (centres undefined) [Himbacine],87.4 (inactive)
8,CCC(C)C=C(C)C=CC1=CC2=C(Cl)C(=O)C(C)(OC(C)=O)C(=O)C2=CO1 (centres undefined) [Sclerotiorin],95.1 (inactive)
9,Cl.NCC#Cc1ccccc1 [3-Phenylpropargylamine hydrochloride],102 (inactive)
10,C=CCN1CCC23c4c5ccc(O)c4OC2C(=O)CCC3(O)C1C5 (centres undefined) [Naloxone],117 (inactive)
11,"CC1=C(O)C(=O)C2OC2C1=O (single isomer, unassigned; (-))",117 (inactive)
12,Cc1c2ccncc2c(C)c2c1[nH]c1ccccc12 [Ellipticine],194 (active)
13,CCC1C(C)=NN=C(c2ccc(OC)c(OC)c2)c2cc(OC)c(OC)cc21 (centres undefined),90.9 (inactive)
14,"O=c1cccc2n1CC1CNCC2C1 (single isomer, unassigned; (-)) [(-)-Cytisine]",96.6 (inactive)
15,"Br.NC1CCc2cc(O)c(O)cc2C1 (centres undefined) [6,7-ADTN hydrobromide]",92.4 (inactive)
16,Cl.Cl.Oc1ccc2c3c1OC1c4[nH]c5c(c4CC4(O)C(C2)N(CC2CC2)CCC314)CC1(O)C2Cc3ccc(O)c4c3C1(CCN2CC1CC1)C5O4 (centres undefined) [nor-Binaltorphimine dihydrochloride],89.7 (inactive)
17,CN1C2CC(OC(=O)C(CO)c3ccccc3)CC1C1OC12 (centres undefined) [Scopolamine],96.7 (inactive)
18,CC(=O)OC1C2C(OC(=O)Cc3ccccc3)C(C)CC2(OC(C)=O)C(=O)C(C)=CC2C(CCC13CO3)C2(C)C (centres undefined) [Euphorbiasteroid],91.5 (inactive)
19,O=[N+]([O-])C=Cc1ccc2c(c1)OCO2 [Syk Inhibitor III],99.6 (inactive)
